# PubChem BioAssay (EPA / NIEHS)
# “And” between values parts separate entries of the source, which are not always exact repeats. Equal values may be shown once. Records with an inconclusive call do not appear. More than one record can exist for a structure, and the calls need not agree. The source made the active and inactive calls. Rule for the calls: active = hit-call score of the fitted dose curve at least 0.9, where 1 is the maximum; inconclusive = response in the unintended direction; inactive = score below 0.9.
# Legend:
# [1] = tested on: turtle Estrogen Receptor (ERa), gene 101933533; test: ATG_trERa_XSP2: Attagene TRANS-FACTORIAL Multi-Species (XSP2) HepG2 Assay for turtle Estrogen Receptor (ERa) (AID 2283812);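 note: actives raise reporter signal above DMSO so AC50 reflects agonist activity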
# In short: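 Readout is reporter mRNA quantified by RT-PCR with capillary electrophoresis after 24 h compound exposure, increase relative to DMSO. Uses transiently transfected human HepG2 liver cells carrying a chimeric turtle ERa-Gal4 receptor driving GAL4-UAS reporters.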
# [2] = biological target: Estrogen receptor beta (Homo sapiens) (UniProt Q92731); test: ATG_hERb_XSP2: Attagene TRANS-FACTORIAL Multi-Species (XSP2) HepG2 Assay for human Estrogen Receptor (ERb) (AID 2283813);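 note: actives raise reporter mRNA above DMSO so AC50 reflects agonist induction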
# In short: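 Transient TRANS reporter system in HepG2: after 24 h of chemical, RNA is reverse-transcribed, reporter cDNA amplified, FAM-labelled and sized by capillary electrophoresis. Induction of the human ERb-Gal4 reporter is measured relative to DMSO.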
# [3] = biological target: GAL4 Transcription Factor (Internal Marker), GAL4 (gene 855828) (UniProt P04386); test: ATG_GAL4_XSP2: Attagene TRANS-FACTORIAL Multi-Species (XSP2) HepG2 Assay for GAL4 Transcription Factor (Internal Marker) (AID 2283814);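 note: GAL4 reporter mRNA background control in MRTU transfected cells not a receptor target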
# In short: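 Background-control readout: gain-of-signal fitted against DMSO. After 24 h exposure of transfected HepG2 (MRTU, GAL4-UAS reporters; 3 nM 6-alpha-fluorotestosterone, 1.5 nM norgestrel present), transcripts quantified by RT-PCR and capillary electrophoresis fluorescence.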
# [4] = biological target: chicken Estrogen Receptor (ERa), ESR1 (gene 396099) (UniProt P06212); test: ATG_chERa_XSP2: Attagene TRANS-FACTORIAL Multi-Species (XSP2) HepG2 Assay for chicken Estrogen Receptor (ERa) (AID 2283817);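 note: actives raise reporter signal above DMSO so AC50 reflects ER activation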
# In short: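 Reporter mRNA induction read by RT-PCR, fluorescent labelling and capillary electrophoresis after 24 h exposure; positive-direction fit against DMSO baseline. HepG2 cells transfected with multiplexed GAL4-UAS units including chicken ERa chimera; medium contained 3 nM 6-alpha-fluorotestosterone plus 1.5 nM norgestrel.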
# [5] = tested on: zebrafish Estrogen Receptor (ER2a), gene 317734; test: ATG_zfER2a_XSP2: Attagene TRANS-FACTORIAL Multi-Species (XSP2) HepG2 Assay for zebrafish Estrogen Receptor (ER2a) (AID 2283818);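 note: hits raise reporter mRNA so AC50 reflects activation of zebrafish ER2a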
# In short: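 Multiplexed trans-reporter readout: RT-PCR then capillary electrophoresis of reporter transcripts after 24 h compound treatment. Human HepG2 carries transfected zebrafish ER2a-Gal4 chimera; 3 nM 6-alpha-fluorotestosterone plus 1.5 nM norgestrel present. Induction scored against DMSO.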
# [6] = tested on: zebrafish Estrogen Receptor (ER2b), gene 317733; test: ATG_zfER2b_XSP2: Attagene TRANS-FACTORIAL Multi-Species (XSP2) HepG2 Assay for zebrafish Estrogen Receptor (ER2b) (AID 2283823);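 note: fitted upward as reporter gain over DMSO so potency reflects activation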
# In short: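 Cells used were HepG2, transiently transfected with chimeric nuclear receptor-Gal4 reporter units. After 24 h of chemical treatment, reporter transcripts were amplified by RT-PCR, labelled and sized by capillary electrophoresis, with induction analysed relative to DMSO.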
# [7] = tested on: frog Estrogen Receptor (ER2), gene 100174814; test: ATG_frER2_XSP2: Attagene TRANS-FACTORIAL Multi-Species (XSP2) HepG2 Assay for frog Estrogen Receptor (ER2) (AID 2283828)
# In short: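 Read-out: reporter transcript levels by RT-PCR with 6-FAM primer extension, HpaI digestion and capillary electrophoresis, scored as induction over DMSO control. Transfected HepG2 carrying Xenopus ER2–GAL4 chimera; compounds incubated 24 h.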
# [8] = biological target: Peroxisome proliferator-activated receptor gamma (Homo sapiens) (UniProt P37231); test: ATG_hPPARg_XSP2: Attagene TRANS-FACTORIAL Multi-Species (XSP2) HepG2 Assay for human Peroxisome Proliferator-activated Receptor gamma (PPARg) (AID 2283829);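 note: actives raise reporter mRNA above DMSO so AC50 reflects PPARg activation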
# In short: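 After transfecting HepG2 with GAL4-UAS reporter constructs, cells are dosed for 24 h; total RNA is reverse-transcribed, PCR-amplified, FAM-labeled, HpaI-digested and resolved by capillary electrophoresis. Activity is measured as mRNA induction relative to DMSO.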
# [9] = biological target: mouse Peroxisome Proliferator-activated Receptor gamma (PPARg), Pparg (gene 19016) (UniProt P37238); test: ATG_mPPARg_XSP2: Attagene TRANS-FACTORIAL Multi-Species (XSP2) HepG2 Assay for mouse Peroxisome Proliferator-activated Receptor gamma (PPARg) (AID 2283830);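 note: hits are gains in reporter mRNA above DMSO so AC50 marks activation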
# In short: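 Multiplexed TRANS reporter readout: after 24 h chemical exposure of transfected HepG2 cells (with 3 nM 6-alpha-fluorotestosterone, 1.5 nM norgestrel present), RNA reverse-transcribed, amplified, 6-FAM-labelled and resolved by capillary electrophoresis; mouse PPARg-Gal4 induction scored against DMSO.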
# [10] = biological target: Nuclear receptor subfamily 1 group I member 2 (Mus musculus) (UniProt O54915); test: ATG_mPXR_XSP2: Attagene TRANS-FACTORIAL Multi-Species (XSP1) HepG2 Assay for mouse Pregnane X Receptor (PXR) (AID 2283831)
# In short: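 Reporter transcripts were quantified by RT-PCR, FAM primer extension, HpaI digestion and capillary electrophoresis after 24 h of chemical exposure in transiently transfected HepG2 cells carrying chimeric receptor-GAL4 constructs; DMSO served as baseline.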
# [11] = tested on: zebrafish Peroxisome Proliferator-activated Receptor gamma (PPARg), gene 557037; test: ATG_zfPPARg_XSP2: Attagene TRANS-FACTORIAL Multi-Species (XSP2) HepG2 Assay for zebrafish Peroxisome Proliferator-activated Receptor gamma (PPARg) (AID 2283833);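 note: actives increase reporter signal over DMSO so AC50 reflects activation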
# In short: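 Multi-species TRANS format in HepG2, 24 h dosing; medium also contained 3 nM 6-alpha-fluorotestosterone and 1.5 nM norgestrel to stimulate androgen receptor. Zebrafish PPARg-GAL4 induced reporter mRNA was measured by RT-PCR/capillary electrophoresis.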
# [12] = biological target: zebrafish Estrogen Receptor (ER1), esr1 (gene 259252) (UniProt P57717); test: ATG_zfER1_XSP2: Attagene TRANS-FACTORIAL Multi-Species (XSP2) HepG2 Assay for zebrafish Estrogen Receptor (ER1) (AID 2283816)
# In short: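 After 24 h compound exposure, RNA from transfected HepG2 cells was reverse-transcribed and reporter transcripts resolved by capillary electrophoresis. The TRANS format reads exogenous zebrafish ER1-Gal4 chimera activity on GAL4-UAS elements; gain of signal against DMSO.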
# [13] = tested on: frog Estrogen Receptor (ER), gene 398734; test: ATG_frER1_XSP2: Attagene TRANS-FACTORIAL Multi-Species (XSP2) HepG2 Assay for frog Estrogen Receptor (ER) (AID 2283821);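 note: hits raise reporter mRNA above DMSO baseline so potency means agonist or activator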
# In short: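 HepG2 cells transiently transfected with multiplexed GAL4-UAS reporter units expressing chimeric NR-Gal4 proteins (TRANS format) were dosed for 24 h. Reporter mRNA was quantified by RT-PCR, FAM primer extension, HpaI digestion and capillary electrophoresis; gain of signal relative to DMSO.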
# [14] = ATG_M_19_XSP2: Attagene TRANS-FACTORIAL Multi-Species (XSP2) HepG2 Assay for M32 Transcription Factor (Internal Marker) (AID 2283822)
# In short: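 Internal background marker in a multi-species nuclear receptor TRANS panel: transfected HepG2 cells exposed 24 h, with 3 nM 6-alpha-fluorotestosterone and 1.5 nM norgestrel present. Readout is RT-PCR of reporter transcripts resolved by capillary electrophoresis, gain-of-signal versus DMSO.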
# [15] = biological target: Estrogen receptor (Homo sapiens) (UniProt P03372); test: ATG_hERa_XSP2: Attagene TRANS-FACTORIAL Multi-Species (XSP2) HepG2 Assay for human Estrogen Receptor (ERa) (AID 2283827)
# In short: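 Trans-activation of exogenous human ERa-Gal4 chimera read in HepG2 as reporter transcript after 24 h exposure; medium included 3 nM 6-alpha-fluorotestosterone and 1.5 nM norgestrel. Quantified by RT-PCR with capillary electrophoresis, positive-direction fitting against DMSO.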
# [16] = biological target: zebrafish Thyroid Hormone Receptor alpha (TRa), thraa (gene 30670) (UniProt Q98867); test: ATG_zfTRa_XSP2: Attagene TRANS-FACTORIAL Multi-Species (XSP1) HepG2 Assay for zebrafish Thyroid Hormone Receptor alpha (TRa) (AID 2283832);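 note: actives raise zebrafish TRa-Gal4 reporter transcript above DMSO baseline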
# In short: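 Readout is reporter mRNA induction, quantified by RT-PCR and capillary electrophoresis with fluorescent labelling, after 24 h compound exposure of transiently transfected HepG2 cells carrying NR-Gal4 chimera reporters. Activity fitted upward relative to DMSO.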
# [17] = tested on: chicken Androgen Receptor (AR), gene 422165; test: ATG_chAR_XSP2: Attagene TRANS-FACTORIAL Multi-Species (XSP2) HepG2 Assay for chicken Androgen Receptor (AR) (AID 2283819);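 note: hits raise reporter mRNA above DMSO so potency is for activation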
# In short: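 Readout is reporter mRNA induction via RT-PCR/capillary electrophoresis after 24 h chemical exposure, positive direction relative to DMSO. Transiently transfected HepG2 express chimeric chicken AR–GAL4; AR stimulated by 3 nM 6-alpha-fluorotestosterone and 1.5 nM norgestrel.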
# [18] = tested on: frog Androgen Receptor (AR), gene 399456; test: ATG_frAR_XSP2: Attagene TRANS-FACTORIAL Multi-Species (XSP2) HepG2 Assay for frog Androgen Receptor (AR) (AID 2283824);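 note: reporter mRNA from GAL4-UAS units driven by Xenopus AR-Gal4 chimera; actives raise reporter signal above DMSO so AC50 reflects agonist-like induction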
# In short: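 Reporter transcript induction, read by RT-PCR with fluorescent capillary electrophoresis, in human liver HepG2 cells carrying an exogenous Xenopus AR-Gal4 fusion and GAL4-driven reporters; chemical exposure 24 hours, activity scored upward against DMSO controls.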
# [19] = ATG_M_32_XSP2: Attagene TRANS-FACTORIAL Multi-Species (XSP2) HepG2 Assay for M19 Transcription Factor (Internal Marker) (AID 2283826)
# In short: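 Transfected HepG2 (multiplexed GAL4-UAS reporters), 24 h chemical exposure, 3 nM 6-alpha-fluorotestosterone + 1.5 nM norgestrel added. RNA → oligo(dT) RT → PCR → 6-FAM primer extension → HpaI cut → CE. Fitted upward vs DMSO.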
# Peroxisome proliferator-activated receptor gamma (Homo sapiens), sequence (P37231 whole entry, looked up, the tested form may be a part): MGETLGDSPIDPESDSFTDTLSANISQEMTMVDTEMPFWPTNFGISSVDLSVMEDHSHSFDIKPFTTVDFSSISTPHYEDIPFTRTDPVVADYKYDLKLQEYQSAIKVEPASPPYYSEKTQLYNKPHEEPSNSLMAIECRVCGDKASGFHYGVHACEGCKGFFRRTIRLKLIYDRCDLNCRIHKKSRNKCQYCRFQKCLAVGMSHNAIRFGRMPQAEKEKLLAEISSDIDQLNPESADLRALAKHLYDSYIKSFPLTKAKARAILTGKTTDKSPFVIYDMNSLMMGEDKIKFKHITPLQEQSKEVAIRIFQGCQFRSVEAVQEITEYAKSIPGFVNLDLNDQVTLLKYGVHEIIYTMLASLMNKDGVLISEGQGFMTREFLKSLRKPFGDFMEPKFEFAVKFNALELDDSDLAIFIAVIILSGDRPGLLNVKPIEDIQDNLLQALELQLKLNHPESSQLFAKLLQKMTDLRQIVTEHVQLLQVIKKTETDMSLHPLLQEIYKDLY
# GAL4 Transcription Factor (Internal Marker), GAL4 (gene 855828), sequence (P04386 whole entry, looked up, the tested form may be a part): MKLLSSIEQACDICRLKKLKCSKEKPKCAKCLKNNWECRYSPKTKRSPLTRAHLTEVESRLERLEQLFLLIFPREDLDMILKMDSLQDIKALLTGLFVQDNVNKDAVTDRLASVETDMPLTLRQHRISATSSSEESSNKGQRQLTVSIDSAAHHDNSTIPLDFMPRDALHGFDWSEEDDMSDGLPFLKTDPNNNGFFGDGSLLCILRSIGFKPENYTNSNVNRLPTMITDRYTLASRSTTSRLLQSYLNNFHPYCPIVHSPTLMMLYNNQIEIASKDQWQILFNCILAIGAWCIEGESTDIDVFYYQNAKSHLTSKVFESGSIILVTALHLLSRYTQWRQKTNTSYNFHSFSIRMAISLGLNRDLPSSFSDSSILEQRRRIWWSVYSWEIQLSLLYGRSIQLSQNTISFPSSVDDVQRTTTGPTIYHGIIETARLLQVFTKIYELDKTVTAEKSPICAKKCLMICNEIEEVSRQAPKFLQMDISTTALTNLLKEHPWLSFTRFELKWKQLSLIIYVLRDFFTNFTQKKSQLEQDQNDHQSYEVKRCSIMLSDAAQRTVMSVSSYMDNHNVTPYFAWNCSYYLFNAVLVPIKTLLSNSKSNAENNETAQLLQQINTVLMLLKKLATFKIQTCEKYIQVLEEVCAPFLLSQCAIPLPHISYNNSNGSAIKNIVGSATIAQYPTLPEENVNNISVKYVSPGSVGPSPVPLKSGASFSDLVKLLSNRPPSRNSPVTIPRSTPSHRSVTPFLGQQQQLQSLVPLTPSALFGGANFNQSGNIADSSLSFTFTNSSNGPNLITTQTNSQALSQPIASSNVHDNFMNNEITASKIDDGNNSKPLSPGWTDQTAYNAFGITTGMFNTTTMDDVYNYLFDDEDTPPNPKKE
# Nuclear receptor subfamily 1 group I member 2 (Mus musculus), sequence (O54915 whole entry, looked up, the tested form may be a part): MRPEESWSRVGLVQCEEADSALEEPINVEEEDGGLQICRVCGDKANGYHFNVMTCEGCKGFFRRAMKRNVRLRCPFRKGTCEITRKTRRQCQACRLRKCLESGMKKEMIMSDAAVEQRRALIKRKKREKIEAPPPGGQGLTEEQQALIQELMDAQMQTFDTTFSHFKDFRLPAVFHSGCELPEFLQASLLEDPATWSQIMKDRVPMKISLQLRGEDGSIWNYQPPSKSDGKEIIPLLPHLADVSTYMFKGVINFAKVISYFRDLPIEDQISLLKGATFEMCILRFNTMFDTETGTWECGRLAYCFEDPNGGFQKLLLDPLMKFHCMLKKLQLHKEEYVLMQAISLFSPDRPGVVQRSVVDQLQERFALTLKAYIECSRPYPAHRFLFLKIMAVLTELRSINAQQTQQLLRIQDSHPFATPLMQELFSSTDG
# Estrogen receptor (Homo sapiens), sequence (P03372 whole entry, looked up, the tested form may be a part): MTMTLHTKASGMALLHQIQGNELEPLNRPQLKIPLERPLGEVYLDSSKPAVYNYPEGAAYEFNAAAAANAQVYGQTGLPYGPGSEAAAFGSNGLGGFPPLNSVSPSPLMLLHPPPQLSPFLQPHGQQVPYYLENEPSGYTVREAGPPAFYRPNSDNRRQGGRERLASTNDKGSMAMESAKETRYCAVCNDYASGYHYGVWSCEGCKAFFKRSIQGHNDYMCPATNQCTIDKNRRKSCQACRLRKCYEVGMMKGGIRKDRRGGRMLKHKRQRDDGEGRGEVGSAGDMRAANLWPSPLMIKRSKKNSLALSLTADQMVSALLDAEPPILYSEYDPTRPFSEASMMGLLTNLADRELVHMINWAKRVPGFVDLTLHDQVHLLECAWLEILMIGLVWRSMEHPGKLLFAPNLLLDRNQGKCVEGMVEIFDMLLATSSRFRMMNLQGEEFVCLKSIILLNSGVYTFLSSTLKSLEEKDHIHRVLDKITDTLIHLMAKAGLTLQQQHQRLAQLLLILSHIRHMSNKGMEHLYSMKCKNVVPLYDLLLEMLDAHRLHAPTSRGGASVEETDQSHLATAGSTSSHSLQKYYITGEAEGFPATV
# chicken Estrogen Receptor (ERa), ESR1 (gene 396099), sequence (P06212 whole entry, looked up, the tested form may be a part): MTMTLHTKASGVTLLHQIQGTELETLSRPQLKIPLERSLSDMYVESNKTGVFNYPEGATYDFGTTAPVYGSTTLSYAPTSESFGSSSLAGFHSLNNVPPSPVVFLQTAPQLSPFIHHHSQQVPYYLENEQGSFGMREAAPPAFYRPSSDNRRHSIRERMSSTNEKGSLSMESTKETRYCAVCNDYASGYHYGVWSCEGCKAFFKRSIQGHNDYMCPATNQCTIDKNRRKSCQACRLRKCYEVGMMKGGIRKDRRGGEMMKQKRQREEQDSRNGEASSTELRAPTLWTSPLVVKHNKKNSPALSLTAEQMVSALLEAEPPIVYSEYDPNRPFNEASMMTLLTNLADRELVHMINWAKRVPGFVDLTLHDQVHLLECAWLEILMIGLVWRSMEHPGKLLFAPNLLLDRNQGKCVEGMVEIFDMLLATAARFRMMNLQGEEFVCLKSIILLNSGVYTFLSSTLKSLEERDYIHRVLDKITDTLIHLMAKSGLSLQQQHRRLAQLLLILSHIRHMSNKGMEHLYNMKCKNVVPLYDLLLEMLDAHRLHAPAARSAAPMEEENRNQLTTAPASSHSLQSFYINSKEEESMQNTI
# Estrogen receptor beta (Homo sapiens), sequence (Q92731 whole entry, looked up, the tested form may be a part): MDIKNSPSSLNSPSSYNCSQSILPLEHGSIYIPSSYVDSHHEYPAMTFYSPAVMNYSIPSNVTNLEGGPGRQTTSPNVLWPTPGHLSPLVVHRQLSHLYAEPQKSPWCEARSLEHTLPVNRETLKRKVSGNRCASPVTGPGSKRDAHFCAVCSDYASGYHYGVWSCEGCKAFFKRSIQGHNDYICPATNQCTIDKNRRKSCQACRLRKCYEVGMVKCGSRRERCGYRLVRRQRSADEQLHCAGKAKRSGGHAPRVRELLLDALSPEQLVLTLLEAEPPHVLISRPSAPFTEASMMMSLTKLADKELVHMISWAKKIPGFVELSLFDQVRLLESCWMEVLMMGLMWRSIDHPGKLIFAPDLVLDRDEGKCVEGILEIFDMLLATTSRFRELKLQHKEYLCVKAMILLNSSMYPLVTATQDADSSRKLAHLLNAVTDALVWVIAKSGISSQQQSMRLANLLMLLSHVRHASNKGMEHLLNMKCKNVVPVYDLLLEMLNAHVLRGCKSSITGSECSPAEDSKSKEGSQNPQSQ
# mouse Peroxisome Proliferator-activated Receptor gamma (PPARg), Pparg (gene 19016), sequence (P37238 whole entry, looked up, the tested form may be a part): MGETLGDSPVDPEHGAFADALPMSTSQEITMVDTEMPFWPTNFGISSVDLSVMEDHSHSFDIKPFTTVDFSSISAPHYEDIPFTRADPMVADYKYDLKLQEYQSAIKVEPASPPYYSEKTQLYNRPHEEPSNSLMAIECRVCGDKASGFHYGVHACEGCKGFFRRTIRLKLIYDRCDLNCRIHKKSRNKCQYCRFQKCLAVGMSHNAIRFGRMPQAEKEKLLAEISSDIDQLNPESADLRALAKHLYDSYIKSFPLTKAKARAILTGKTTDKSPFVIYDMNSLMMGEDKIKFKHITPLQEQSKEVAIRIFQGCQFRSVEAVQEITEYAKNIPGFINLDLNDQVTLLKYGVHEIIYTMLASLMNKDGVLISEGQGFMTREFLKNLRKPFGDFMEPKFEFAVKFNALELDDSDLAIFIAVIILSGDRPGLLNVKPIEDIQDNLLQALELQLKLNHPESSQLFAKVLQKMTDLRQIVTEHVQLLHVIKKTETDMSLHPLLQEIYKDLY
# zebrafish Estrogen Receptor (ER1), esr1 (gene 259252), sequence (P57717 whole entry, looked up, the tested form may be a part): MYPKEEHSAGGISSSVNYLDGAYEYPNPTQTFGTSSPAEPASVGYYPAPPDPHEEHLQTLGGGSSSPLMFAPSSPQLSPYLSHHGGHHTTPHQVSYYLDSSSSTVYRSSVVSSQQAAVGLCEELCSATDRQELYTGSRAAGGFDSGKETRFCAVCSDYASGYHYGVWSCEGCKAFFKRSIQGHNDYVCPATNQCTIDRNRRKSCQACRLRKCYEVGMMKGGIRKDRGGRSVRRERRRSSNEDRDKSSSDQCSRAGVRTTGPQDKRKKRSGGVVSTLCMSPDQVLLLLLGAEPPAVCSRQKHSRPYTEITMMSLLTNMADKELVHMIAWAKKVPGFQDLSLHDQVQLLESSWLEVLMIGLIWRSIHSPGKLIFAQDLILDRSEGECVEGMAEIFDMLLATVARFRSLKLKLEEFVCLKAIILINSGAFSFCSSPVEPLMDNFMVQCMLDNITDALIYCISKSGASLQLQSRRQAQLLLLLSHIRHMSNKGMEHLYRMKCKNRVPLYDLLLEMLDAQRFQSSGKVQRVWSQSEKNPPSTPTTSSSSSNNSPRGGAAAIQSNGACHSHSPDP
smiles,measurement,setting,value
Oc1ccc(Cl)cc1Cc1ccccc1,outcome,[1],inactive
same,outcome,[2],inactive
same,outcome,[3],inactive
same,outcome,[4],inactive
same,outcome,[5],inactive
same,AC50,[6],14.6 µM (active)
same,outcome,[7],inactive
same,AC50,[8],10 µM (active)
same,outcome,[9],inactive
same,outcome,[10],inactive
same,outcome,[11],inactive
COP(=S)(OC)Oc1ccc([N+](=O)[O-])cc1,AC50,[1],29.6 µM (active) and 23.1 µM (active)
same,AC50,[2],26.8 µM (active)
same,outcome,[2],inactive
same,outcome,[3],inactive
same,outcome,[12],inactive
same,AC50,[4],27.7 µM (active) and 20.6 µM (active)
same,AC50,[5],26.7 µM (active)
same,outcome,[5],inactive
same,outcome,[13],inactive
same,outcome,[14],inactive
same,AC50,[6],39.3 µM (active)
same,outcome,[6],inactive
same,AC50,[15],31.1 µM (active) and 40.7 µM (active)
same,AC50,[7],100 µM (active) and 36.9 µM (active)
same,AC50,[8],27.7 µM (active)
same,outcome,[8],inactive
same,AC50,[9],27 µM (active)
same,outcome,[9],inactive
same,AC50,[10],41.4 µM (active)
same,outcome,[10],inactive
same,outcome,[16],inactive
same,outcome,[11],inactive
O=C(O)C(F)(F)C(F)(F)C(F)(F)C(F)(F)C(F)(F)C(F)(F)C(F)(F)F,AC50,[1],35.5 µM (active)
same,AC50,[2],38.4 µM (active)
same,AC50,[4],37.9 µM (active)
same,AC50,[5],100 µM (active)
same,outcome,[17],inactive
same,outcome,[13],inactive
same,outcome,[14],inactive
same,AC50,[6],124 µM (active)
same,outcome,[18],inactive
same,outcome,[19],inactive
same,AC50,[7],64.1 µM (active)
same,outcome,[11],inactive
O=S1OCC2C(CO1)C1(Cl)C(Cl)=C(Cl)C2(Cl)C1(Cl)Cl (stereo not given),AC50,[1],2.06 µM (active)
same,outcome,[12],inactive
same,outcome,[4],inactive
same,outcome,[13],inactive
same,AC50,[6],10 µM (active)
same,AC50,[15],1.04 µM (active)
same,outcome,[7],inactive
same,outcome,[8],inactive
same,outcome,[10],inactive
same,outcome,[16],inactive
CC(C)(C)C(O)/C(=C\c1ccc(Cl)cc1Cl)n1cncn1 (stereo not given),outcome,[1],inactive
same,AC50,[2],8.38 µM (active)
same,outcome,[2],inactive
same,outcome,[12],inactive
same,AC50,[4],16 µM (active)
same,outcome,[4],inactive
same,outcome,[5],inactive
same,outcome,[13],inactive
same,AC50,[6],44 µM (active) and 14.4 µM (active)
same,outcome,[19],inactive
same,AC50,[15],13.2 µM (active) and 17 µM (active)
same,AC50,[7],23.1 µM (active) and 8.13 µM (active)
same,AC50,[8],46.7 µM (active) and 47.6 µM (active)
same,AC50,[9],33.4 µM (active) and 20.8 µM (active)
same,AC50,[10],1.24 µM (active) and 1.41 µM (active)
same,outcome,[16],inactive
same,outcome,[11],inactive
Oc1cc(Cl)ccc1Oc1ccc(Cl)cc1Cl,outcome,[1],inactive
same,AC50,[3],15.8 µM (active)
same,AC50,[4],7.48 µM (active)
same,AC50,[5],14.1 µM (active)
same,outcome,[13],inactive
same,AC50,[6],16.1 µM (active)
same,outcome,[19],inactive
same,outcome,[7],inactive
same,AC50,[8],11.1 µM (active)
same,AC50,[9],15 µM (active)
same,AC50,[10],11.1 µM (active)
same,outcome,[16],inactive
same,outcome,[11],inactive
